# Assay results reported in PubChem BioAssay AID1456 (Vanderbilt High Throughput Screening Facility, 2008).
# The whole screen tested about 190,000 compounds, of which about 4,100 (2.2%) were called active. For the sample, actives were picked, then their nearest neighbours and some compounds at random. Unmarked numbers belong to inactive results.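 The calls were made as follows: active = thallium flux slope and its plate-corrected score both differing from the plate sample mean at a set confidence after two filtering rounds, in either direction; inactive = the rest.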
# Target: Solute carrier family 12 member 5 (Homo sapiens) (UniProt Q9H2X9)
# Test: KCC2 cotransporter modulators, thallium flux, primary screen, cell-based, HEK293 KCC2, FluoZin-2 fluorescence, MLSMR (AID 1456);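 also: slope of fluorescence scaled to starting intensity during 10 to 20 s after thallium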
# Details: KCC2 cells, thallium flux FluoZin-2 fluorescence; at 10 µM
# Sequence of Solute carrier family 12 member 5 (Homo sapiens) (Q9H2X9 whole entry, looked up): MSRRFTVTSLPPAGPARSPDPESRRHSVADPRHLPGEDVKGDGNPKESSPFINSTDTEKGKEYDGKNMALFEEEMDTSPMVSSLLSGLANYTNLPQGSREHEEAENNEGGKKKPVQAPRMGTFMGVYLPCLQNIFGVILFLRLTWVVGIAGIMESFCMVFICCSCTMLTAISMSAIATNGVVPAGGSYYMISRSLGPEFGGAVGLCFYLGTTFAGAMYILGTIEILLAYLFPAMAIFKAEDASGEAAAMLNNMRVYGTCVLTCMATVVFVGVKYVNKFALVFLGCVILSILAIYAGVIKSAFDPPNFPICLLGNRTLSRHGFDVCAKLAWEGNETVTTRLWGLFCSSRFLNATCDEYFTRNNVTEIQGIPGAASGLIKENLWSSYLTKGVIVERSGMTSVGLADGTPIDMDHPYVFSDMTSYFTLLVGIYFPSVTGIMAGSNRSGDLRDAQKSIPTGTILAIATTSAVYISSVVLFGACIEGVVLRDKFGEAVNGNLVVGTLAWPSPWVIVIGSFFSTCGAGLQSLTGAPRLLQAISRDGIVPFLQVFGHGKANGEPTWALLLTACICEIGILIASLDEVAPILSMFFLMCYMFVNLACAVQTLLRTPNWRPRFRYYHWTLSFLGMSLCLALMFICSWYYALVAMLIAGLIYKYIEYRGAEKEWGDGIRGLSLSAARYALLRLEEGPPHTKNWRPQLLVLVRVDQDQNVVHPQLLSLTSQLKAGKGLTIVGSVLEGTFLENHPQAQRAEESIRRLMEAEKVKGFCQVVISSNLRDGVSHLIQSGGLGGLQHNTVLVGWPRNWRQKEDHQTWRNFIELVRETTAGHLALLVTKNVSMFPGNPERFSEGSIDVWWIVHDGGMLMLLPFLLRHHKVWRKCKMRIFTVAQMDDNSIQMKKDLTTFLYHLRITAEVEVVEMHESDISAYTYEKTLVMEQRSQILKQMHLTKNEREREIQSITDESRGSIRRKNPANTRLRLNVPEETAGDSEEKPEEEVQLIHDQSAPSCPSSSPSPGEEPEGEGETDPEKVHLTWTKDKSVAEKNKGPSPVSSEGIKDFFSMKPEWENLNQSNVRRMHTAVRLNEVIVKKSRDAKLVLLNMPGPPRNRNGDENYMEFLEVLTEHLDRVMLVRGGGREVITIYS
row,SMILES,B-score of Tl+ flux slope (higher = more flux/activation; lower = inhibition)
1,O=C(O)c1ccccc1-c1ccccc1C(=O)Nc1cccc2ccccc12,-0.144
2,O=C(Nc1ccc(S(=O)(=O)N2CCOCC2)cc1)c1ccc2ncsc2c1,0.51
3,O=C(O)c1ccccc1OCc1ccccc1Cl,0.00686
4,S=c1[nH]nc(-c2cccs2)n1/N=C/c1cccs1,8.64
5,CCCCOc1ccc(CON(C(C)=O)C(C)=O)cc1Cl,0.181
6,Cc1ccccc1-c1nc(C#N)c(NCc2ccco2)o1,-0.237
7,CCCCN(C)Cc1c(C)[nH]c2ccc(Cl)cc2c1=O,-0.235
8,O=S(=O)(c1cccc(S(=O)(=O)N2CCC(n3nnc4ccccc43)CC2)c1)N1CCCCC1,-6.25 (active)
9,Cc1c(NC(=O)CN2C(=O)C(=O)N(Cc3ccccc3)C2=O)c(=O)n(-c2ccccc2)n1C,0.0462
10,CC(Oc1ccc2ccccc2c1)C(=O)NNC(=S)NC(=O)c1ccco1 (stereo not drawn),25.4 (active)
11,O=C(Nc1nnc(C2COc3ccccc3O2)o1)c1ccc(F)cc1 (stereo not drawn),15 (active)
12,CCOc1cccc(/C=N/N2C(=O)CSC2=S)c1O,5.34 (active)
13,O=C1N(c2ccccc2)C(=Nc2ccccc2)SC12CC2,-0.447
14,O=S(=O)(c1ccccc1)N1CN(Cc2ccc(F)cc2)c2nc3ccccc3nc21,-1.17
15,Cc1ccc(N2C(=O)CN=C2Nc2nc(C)cc(C)n2)cc1,0.73
16,CCCc1nc2c(C)cc(-c3nc4ccccc4n3C)cc2n1Cc1ccc(-c2ccccc2C(=O)O)cc1,-4.55 (active)
17,NS(=O)(=O)c1ccc(NC(=S)Nc2ccc(Br)c(Cl)c2)cc1,0.559
18,O=C(Nc1ccc(S(=O)(=O)Nc2nccs2)cc1)c1cc(-c2ccncc2)nc2ccccc12,-0.477
19,Cc1ccc(-n2[nH]c(C)c(/C=N/N3C(=O)c4cccc5cccc(c45)C3=O)c2=O)cc1,41.4 (active)
20,CSc1nc(-c2ccco2)nn1C(=O)c1ccccc1Cl,-1.08
21,CNC(=S)N/N=C/c1ccc(N2CCOCC2)s1,1.59

row,SMILES,B-score of Tl+ flux slope (higher = more flux/activation; lower = inhibition)
1,Cc1ccc2c(C)c(C(=O)N3CCC(N4CCC(C(=O)NC5CC5)CC4)CC3)oc2c1,-1.04
2,O=[N+]([O-])c1c(NCCO)cc(Sc2nc3ccccc3s2)c2nonc12,5.33 (active)
3,Nc1nc(Sc2ncccc2[N+](=O)[O-])n[nH]1,-0.977
4,Cc1ccc(OC(=O)c2c(C)nn(-c3ccccc3)c2C)cc1,0.00646
5,S=C(NCc1cccnc1)Nc1ccc(Cl)cc1Cl,0.543
6,Cc1cc(=O)[nH]c(SCC(N)=O)c1C#N,0.485
7,CCCc1c(C(=O)O)cnn1-c1ccc(Cl)cc1,-0.00741
8,COc1ccc(N2CCC(CNC(=S)Nc3c(C)cccc3C)C2)cc1 (stereo not drawn),-0.00939
9,Fc1ccc2nc(-c3ccccc3)nc(SCc3nnc(-c4ccccc4)o3)c2c1,41.8 (active)
10,COc1ccc(C(=O)N/N=C2\CCS(=O)(=O)c3ccc(F)cc32)cc1OC,0.15
11,O=c1[nH]nc(CSCc2ccccc2Cl)[nH]1,1.48
12,Cc1nn(-c2ccccc2)c2sc(C(=O)N(Cc3ccco3)C(C)C(=O)NC(C)(C)C)cc12 (stereo not drawn),8.53 (active)
13,COc1ccc(CCNS(=O)(=O)c2cccc3cccnc23)cc1OC,-0.941
14,CNC(=S)NNC(=O)c1ccc(N(C)C)cc1,0.736
15,O=c1c2ccccc2nc2n1C1(CCCCC1)Cc1ccccc1-2,-0.241
16,Cc1cc(=O)[nH]c2nnnn12,0.843
17,Cc1cccc(NC(=O)CSc2nnc(CCNC(=O)OC(C)(C)C)o2)c1C,-0.155
18,Nc1nnnn1/N=C/c1cc([N+](=O)[O-])ccc1O,-0.19
19,Cc1ccc(NC(=S)NC(=O)c2ccc(-c3ccccc3)cc2)cc1,1.16
20,O=C1Cc2ccccc2Sc2ccc(Cl)cc21,0.587
21,COC(=O)c1cc2occc2n1Cc1nc(-c2ccccc2C)oc1C,0.574

row,SMILES,B-score of Tl+ flux slope (higher = more flux/activation; lower = inhibition)
1,Cc1ccc(NNC(=O)C2CCC2)cc1C,0.435
2,CCc1nc2sc3c(Cl)ncnc3c2c2c1CCCC2,1.2
3,O=C(CSc1ccc(-c2cccs2)nn1)Nc1ccccc1F,-2.89 (active)
4,Cc1ccc2nc(SCc3nnc(-c4ccccc4[N+](=O)[O-])o3)c(C#N)cc2c1,0.799
5,O=C(CSc1nnc(-c2c[nH]c3ccccc23)o1)c1ccccc1,0.154
6,Cc1nc(N)sc1N=Nc1c(C)n(C)n(-c2ccccc2)c1=O,0.0239
7,COc1ccc(OCC(=O)NNC(=O)c2ccc(-c3ccccc3)cc2)cc1,-0.294
8,O=C(O)CCN(Cc1ccccc1)S(=O)(=O)c1c(Cl)cccc1Cl,-6.63 (active)
9,COC(=O)/C=C(\Oc1ccccc1)C1(O)CCCCC1,0.292
10,CCNC(=S)N1CCN(C(=O)c2ccco2)CC1,0.133
11,COC(=O)c1c(-c2cccs2)csc1NC(=O)CSc1ncnc2sc(C)c(C)c12,0.971
12,CCOC(=O)N/N=C/c1cccnc1,0.0775
13,O=C(Nc1ccc([N+](=O)[O-])cc1)C1CC12CCC2 (stereo not drawn),-0.552
14,CN1CCN(c2ccc(S(=O)(=O)N3CCOCC3)cc2NC(=O)CCc2ccccc2)CC1,0.193
15,O=C(CCc1ccccc1)NCc1cccnc1,0.123
16,COc1ccc(NC(=O)N2CCC(Cc3ccccc3)CC2)cc1,-5.5 (active)
17,CCCC(=O)N1c2ccccc2NC2=C(C(=O)CCC2)C1c1ccc(F)cc1 (stereo not drawn),2.84 (active)
18,CC(Nc1nc(N2CCOCC2)nc2ccccc12)c1ccccc1 (stereo not drawn),-0.0767
19,O=C(Nc1ccc(-c2nnc(-c3ccccc3)o2)cc1)c1ccc(Br)o1,1.83
20,O=S(=O)(c1ccc(F)cc1)N1CCN(C(=S)NC2CCCC2)CC1,-0.0466
21,CC(/C=C/c1ccco1)=N/NC(=O)C1COc2ccccc2O1 (stereo not drawn),0.221
